In PubChem BioAssay AID463173 (ICCB-Longwood Screening Facility, Harvard Medical School, 2010):
The campaign covered roughly 52,000 compounds. About 4,300 (8.3%) were called active. No stated cut-off is given here; in the data, active means survival mostly below about 52% (no sharp cut-off); inactive means mostly above about 56%. Many of the other results were omitted from the sample, so actives are more common in it than they were.

test system: DeltatarO mutant; test: S. aureus survival, RN4220 and DeltatarO strains – OD600, teichoic acid synthesis inhibitors, primary screen (AID 463173); settings: S. aureus RN4220 wild type/DeltatarO growth, OD600, 18 h, hits give low values, screened at 18.75 µg/mL (by protocol)

SMILES	survival
Cc1cccc(CNC(=O)C2CCN(c3nn4cc(-c5ccc(F)cc5)nc4s3)CC2)c1	47% (active)
CC(Oc1ccccc1)C(=O)Nc1nc2ccc(S(N)(=O)=O)cc2s1 (stereo not drawn)	102% (inactive)
COc1ccc(-c2cc(C(=O)NCCc3ccc(Cl)cc3)[nH]n2)cc1	72% (inactive)
COc1ccc(OC)c(C2c3c(oc4ccc(C)cc4c3=O)C(=O)N2CCCN(C)C)c1 (stereo not drawn)	73% (inactive)
CCCc1nnc(NC(=O)c2nc(S(=O)(=O)Cc3ccc(C)cc3)ncc2Cl)s1	47% (inactive)
CCOc1ccccc1NC(=O)c1cn(C2CCCC2)c(=O)c2c1c1ccccc1n2C	122% (inactive)
Cc1cc(Nc2ccccc2O)nc(C)n1	67% (inactive)
O=C(Nc1cc(-c2nc3cc(Cl)ccc3o2)ccc1Cl)c1cccc2ccccc12	44% (active)
Cc1ccc2nc(NC(=O)CSc3cc(C)[nH]c(=O)n3)sc2c1	79% (inactive)
CCCCSCCCNC(=O)CN1C(=O)c2cccnc2Oc2ccc(Cl)cc21	94% (inactive)
Cc1ccc(-n2ncc3c(Nc4cccc(C)c4C)ncnc32)cc1	94% (inactive)
Cc1ccc(C)c(NC(=O)CCc2nc3cccnc3n2Cc2cccs2)c1	73% (inactive)
CN1C(=O)C(=C(C#N)C#N)c2cc(Br)ccc21	98% (inactive)
On1c2c(c3c4nonc4ccc31)CCCC2	0% (active)
CCCC(CCC)C(=O)Nc1cccc(-c2cn3cccnc3n2)c1	83% (inactive)
COc1cc(Cl)c(NS(=O)(=O)c2ccc3[nH]c(=O)ccc3c2)c(OC)c1	102% (inactive)
COc1cccc(NC(=O)Nc2cccc(-c3cn4cccnc4n3)c2)c1	78% (inactive)
CCOc1ccc2[nH]c(=O)c(CN(Cc3cccnc3)S(=O)(=O)c3ccccc3)cc2c1	86% (inactive)
CC1=C(C(=O)Nc2ccccc2C)C(c2ccccc2O)NC(=S)N1 (stereo not drawn)	103% (inactive)
CCN(CC)CCCNC(=O)CSc1c2c(nc3cc(Cl)ccc13)CCCC2	109% (inactive)

SMILES	survival
CCCN1CCN(CCCNC(=O)c2ccc3c(c2)sc2nc(-c4ccc(OC)cc4)cn23)CC1	73% (inactive)
CC(C)CNS(=O)(=O)c1ccc(N2CCCCS2(=O)=O)cc1	82% (inactive)
CCOC(=O)c1ccc(NC(=O)Cc2ccc(-n3c(CC)nc4cccnc43)cc2)cc1	68% (inactive)
Cc1cccc(NC(=O)CCCn2c(C)c3cnn(-c4ccccc4)c(=O)c3c2C)c1C	71% (inactive)
COc1cc(/C=C(\C#N)c2nc3ccccc3n2C)cc(OC)c1OC	47% (active)
CCOc1ccc(/C=C/c2nc(C#N)c(NC(C)CC)o2)cc1 (stereo not drawn)	68% (inactive)
Cc1ccc(OCC(=O)NCC(=O)OCc2cc(=O)n3nc(C)sc3n2)cc1	90% (inactive)
Cc1cc(N2CCC(C(O)(c3ccccc3)c3ccccc3)CC2)nc(C)n1	108% (inactive)
Cc1cc(C)cc(OC(=O)c2cc(-c3ccc4c(c3)OCCO4)on2)c1	-2% (active)
CCOc1ccc(OCc2ccc(C(=O)Nc3cc(OC)c(OC)c(OC)c3)o2)cc1	54% (active)
CCc1ccc2oc(C(=O)Nc3nc(-c4ccccc4)ns3)c(C)c2c1	53% (inactive)
CC(CCc1ccccc1)NC(=O)Cn1ncc2c3ccccc3n(Cc3cccc(Cl)c3)c2c1=O (stereo not drawn)	95% (inactive)
Cc1cc2n(n1)CCCN2C(=O)Nc1cccc(C)c1C	73% (inactive)
CCN(CC)CCN(C(=O)c1ccc(C(=O)OC)cc1)c1nc2ccc(Cl)cc2s1	-4% (active)
COc1ccc(C)cc1NS(=O)(=O)c1ccc2oc(=O)c3ncn(C)c3c2c1	77% (inactive)
CN(Cc1ccccc1)C(=O)Cn1ncc2c3ccccc3n(Cc3cccc(Cl)c3)c2c1=O	90% (inactive)
Cc1nn(-c2ccccc2)c(OC(=O)C(C)(C)C)c1Sc1ccccc1	62% (inactive)
COc1ccccc1CCNC(=O)C(=O)NCC(c1cccs1)S(=O)(=O)c1ccccc1 (stereo not drawn)	82% (inactive)
Cc1nc2sccn2c(=O)c1S(=O)(=O)Nc1ccc(N2CCOCC2)cc1	62% (inactive)
CCCC(=O)Nc1cc(C)c(O)c(-c2nc3ncccc3o2)c1	91% (inactive)

SMILES	survival
CCc1ccc(N2C(=O)C3C(C(=O)OC)=NN(C(C)=O)C3C2=O)cc1 (stereo not drawn)	75% (inactive)
CCOC(=O)Cn1c(=O)n(CC2CCCO2)c2nc(-c3ccc(CC)cc3)nc(C(N)=O)c21 (stereo not drawn)	72% (inactive)
CCOc1ccc(-c2nnc(SCC(=O)c3ccc(F)cc3)n2-c2ccccc2)cc1	168% (inactive)
Cc1ccccc1-c1nnc(CN2CCN(c3cc(Cl)ccc3C)CC2)o1	74% (inactive)
CCCN(CCC)C(=O)Cn1c(=O)n(-c2cccc(C(F)(F)F)c2)c(=O)c2c(C)c(C)sc21	44% (inactive)
CCN(CC)C(=O)c1sc2c(c1C)c(=O)n(-c1ccc(C)c(C)c1)c(=O)n2CC(=O)Nc1ccc(F)cc1	92% (inactive)
Cc1cccc(N2CCN(C(c3ccccc3)c3nnc(-c4ccccc4F)o3)CC2)c1C (stereo not drawn)	58% (inactive)
Cc1ccc(-n2ncc3c(NCCCn4ccnc4)ncnc32)cc1C	84% (inactive)
COc1ccccc1OCC(=O)NCC1(N(C)C)CCCCC1	91% (inactive)
COc1ccc(-c2nc3scc(CCNC(=O)Cc4ccc(F)cc4)n3n2)cc1	95% (inactive)
COc1ccc(Nc2cc(C(=O)NCc3ccccc3OC)c3ccccc3n2)cc1	-5% (active)
COc1ccc(N2CCN(C(=O)Cn3ncc4c3-c3cc(C)ccc3OC4)CC2)cc1	122% (inactive)
Cc1ccc2c(c1)c1c(c(=O)n(Cc3ccccc3)c(=O)n1CC(=O)Nc1ccccc1C)n2C	99% (inactive)
CCCCCNC(=O)C1CCC(Cn2c(=O)c3sccc3n(CC)c2=O)CC1 (stereo not drawn)	49% (inactive)
CCC(C)NC(=O)Cn1c(=O)cc(-c2ccccc2)c2c(C)nn(C)c21 (stereo not drawn)	70% (inactive)
CC(=O)c1cc(-c2ccc(F)cc2)n(CCC(=O)Nc2nc3ccc(C)cc3s2)c1C	69% (inactive)
CC(CNC(=O)CCCn1c(=O)c2cccn2c2ccc(F)cc21)c1ccccc1 (stereo not drawn)	35% (active)
Cc1ccc(CNS(=O)(=O)c2ccc(F)c(C(=O)Nc3ccc(C)c(F)c3)c2)cc1	46% (active)
